Measured values reported in publication PMC4336329 (PLoS ONE, 2015).
Out of some 310,000 compounds screened, about 14,000 (4.5%) showed an effect of 50% or more. The effect is printed as a negative number. The sample holds strong results, similar compounds and a random draw of the others, so the mix is not that of the screen.

Target: human ether-à-go-go-related gene (hERG) potassium channel (human, UniProt Q12809)
Experiment: primary screen, population patch clamp on CHO cells stably expressing hERG; higher = less effect of the substance
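Note: peak tail current of the secondary pulse compared with the same well before compound.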

human ether-à-go-go-related gene (hERG) potassium channel, sequence (Q12809 whole entry, looked up): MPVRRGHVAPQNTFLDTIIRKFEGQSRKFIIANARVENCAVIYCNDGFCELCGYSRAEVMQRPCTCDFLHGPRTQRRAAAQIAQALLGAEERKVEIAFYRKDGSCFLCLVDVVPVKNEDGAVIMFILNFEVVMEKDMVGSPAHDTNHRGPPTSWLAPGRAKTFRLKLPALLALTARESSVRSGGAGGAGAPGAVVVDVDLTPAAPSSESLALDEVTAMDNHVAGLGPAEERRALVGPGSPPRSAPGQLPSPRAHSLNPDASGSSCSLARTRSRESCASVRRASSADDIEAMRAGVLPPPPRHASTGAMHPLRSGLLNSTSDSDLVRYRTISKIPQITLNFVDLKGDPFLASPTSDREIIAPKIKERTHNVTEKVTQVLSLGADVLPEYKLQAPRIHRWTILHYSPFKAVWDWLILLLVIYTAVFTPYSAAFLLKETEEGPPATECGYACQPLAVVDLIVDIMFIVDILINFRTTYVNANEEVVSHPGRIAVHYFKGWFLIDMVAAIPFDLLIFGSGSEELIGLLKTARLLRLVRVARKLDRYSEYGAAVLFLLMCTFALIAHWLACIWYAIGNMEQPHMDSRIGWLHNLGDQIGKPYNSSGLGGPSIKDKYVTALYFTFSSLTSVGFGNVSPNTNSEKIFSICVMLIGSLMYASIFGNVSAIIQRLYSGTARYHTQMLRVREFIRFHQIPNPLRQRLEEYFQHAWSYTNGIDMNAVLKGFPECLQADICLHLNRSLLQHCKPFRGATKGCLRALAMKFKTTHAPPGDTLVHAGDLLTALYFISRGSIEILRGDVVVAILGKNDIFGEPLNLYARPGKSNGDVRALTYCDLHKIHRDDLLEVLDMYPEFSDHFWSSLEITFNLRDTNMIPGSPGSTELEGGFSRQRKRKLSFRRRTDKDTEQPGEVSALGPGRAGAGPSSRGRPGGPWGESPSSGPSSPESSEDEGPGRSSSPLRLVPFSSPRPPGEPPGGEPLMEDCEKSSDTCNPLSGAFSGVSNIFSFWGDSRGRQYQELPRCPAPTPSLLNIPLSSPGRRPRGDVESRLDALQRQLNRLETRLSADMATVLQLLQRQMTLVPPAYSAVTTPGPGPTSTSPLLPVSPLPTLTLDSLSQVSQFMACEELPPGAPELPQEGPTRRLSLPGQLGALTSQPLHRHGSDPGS

| Compound | hERG current change (%, negative = inhibition) at 10uM |
| --- | --- |
| O=C(OCc1c(F)cccc1Cl)c1cc([N+](=O)[O-])ccc1N1CCOCC1 | 3.43% |
| OCC(O)/C=N/Nc1nc2ccccc2s1 (stereo not shown) | 14% |
| COc1ccc(S(=O)(=O)N2CCC3(CC2)OCCN3S(=O)(=O)c2ccc(OC)cc2)cc1 | -24.1% |
| COC(=O)c1nn(-c2ccc(OC)cc2)c(=O)cc1O | 16.9% |
| CC(C)(C)c1cc(NC(=O)Nc2ccccc2OC(F)(F)F)no1 | 26.4% |
| CN1CCN(C(=O)c2ccc(Cl)cc2)CC1 | 8.8% |
| Cc1ccccc1OC(C)C(=O)N1CCC(Cc2ccccc2)CC1 (stereo not shown) | -17.5% |
| O=c1[nH]c(=S)n(Cc2ccc(F)cc2)c(O)c1C=NCC1CCCO1 (stereo not shown) | -61.9% |
| CN(C)C1(CNC(=O)C2CCN(S(=O)(=O)c3cccc(C(F)(F)F)c3)CC2)CCCCC1 | -34.6% |
| O=C1CN(C(=O)c2ccccc2)C(c2ccccc2)c2cc(F)ccc2N1 (stereo not shown) | -75.1% |
| CN(C(=O)/C=C/c1ccc2c(c1)OCO2)c1ccccc1 | -4.59% |
| CSc1nc(N2CCOCC2)cc(N2CCOCC2)n1 | 7.09% |
| Cc1cccc(CS(=O)(=O)Cc2ccc(C(=O)NCCc3ccccc3)o2)c1 | -38.8% |
| Nc1c(C(=O)Nc2ccccc2)c2nc3ccccc3nc2n1CCCN1CCOCC1 | 18.7% |
| CCC(C)N(C(=O)COc1ccccc1C(=O)NCc1ccccc1)C1CCS(=O)(=O)C1 (stereo not shown) | -39.2% |
| O=C(Nc1ccc2c(c1)OCO2)C1CC1(Cl)Cl (stereo not shown) | 3.77% |
| O=C(Nc1ccccc1)Nc1ccccc1-n1ccnc1 | -18.2% |
| CC(C)c1ccccc1OCCNC(=O)c1cccnc1 | -1.33% |
| c1c(CC2CCCC2)nnn1C[C@H]1CC[C@@H]([C@@H]2CC[C@H](Cn3cc(CC4CCCC4)nn3)O2)O1 | -57.6% |
| COc1cccc(CNC(=O)c2ccccc2SCC(=O)N2CCCC2)c1 | -22.7% |
| CCOc1ccc2nc(NC3=NC(C)(C)C=C(C)N3)nc(C)c2c1 | -47.8% |

| Compound | hERG current change (%, negative = inhibition) at 10uM |
| --- | --- |
| O=C(NCCCN1CCOCC1)c1ccc(-n2nc(C(F)(F)F)cc2-c2cccs2)cc1 | -80.4% |
| Cc1cc(N2CCC(C(=O)NC3CC3)CC2)nc(-c2ccccc2)n1 | -46% |
| Cc1nc(-c2ccccc2O)n(S(=O)(=O)N(C)C)n1 | -4.34% |
| COc1cccc(COc2ccc(N(C)S(=O)(=O)c3ccccc3)cc2)c1 | 3.08% |
| Cc1cc(C)c(C)c(OCCCCN2CCCCC2)c1 | -52.5% |
| Cc1cc(NS(=O)(=O)c2ccc(NC(=O)CSc3nc4ncc(Br)cc4[nH]3)cc2)nc(C)n1 | 20.8% |
| CCOC(=O)CSc1nc2c(c(=O)[nH]c(=O)n2C)n1C/C=C(/C)Cl | -43.7% |
| O=C(NNC(=O)c1cc(-c2ccc(Cl)cc2Cl)nc2ccccc12)Nc1ccccc1 | 1.72% |
| CN(Cc1ccc(Cl)cc1Cl)C(=O)c1cc(=O)c2ccccc2o1 | -53.4% |
| Cc1ccc(CN2CCN(/N=C/C=C/c3ccccc3[N+](=O)[O-])CC2)cc1 | -21.1% |
| Cc1nc2ccccc2c(=O)n1NC(=O)c1cncc(Br)c1 | 14.9% |
| CC(O)C[NH+]=c1cc(-c2ccccc2)oc2ccc(Cl)cc12.F[B-](F)(F)F (stereo not shown) | -69.4% |
| COC(=O)[C@H](Cc1ccccc1)NC(=O)N1CCCCC1 | 9.93% |
| O=C(C1CCCN(S(=O)(=O)c2cccc3nsnc23)C1)N1CCN(c2ccccn2)CC1 (stereo not shown) | -50.2% |
| CC(C)N1CCN(Cc2cccn2-c2ccccn2)CC1CCO (stereo not shown) | -31.2% |
| CCOc1ccc(NC(=O)C2CCCN(c3c(CC)c(C)nc4ncnn34)C2)cc1 (stereo not shown) | -65.8% |
| O=c1c2ccc(Cl)cc2[nH]c(=S)n1CCCN1CCOCC1 | -22.6% |
| OCC1(Cc2ccccc2F)CCCN(CCc2ccccc2)C1 (stereo not shown) | -74.8% |
| CCN=c1sc2ccccc2n1CC(O)COc1ccccc1 (stereo not shown) | -44% |
| CC(C)=CCN1CCN(Cc2cccn2-c2ccccn2)CC1CCO (stereo not shown) | -55.4% |
| COc1ccc(OC)c(CN2CCN(C(=O)CNC(=O)c3ccc(C(C)(C)C)cc3)CC2)c1 | -53.9% |

| Compound | hERG current change (%, negative = inhibition) at 10uM |
| --- | --- |
| COc1cc([N+](=O)[O-])ccc1NC(=O)Nc1nc2c(s1)CCCC2 | 11.7% |
| Nc1nc(SCC(=O)NCCCO)nc2sc3c(c12)CCC3 | -3.17% |
| O=Cc1c(Cl)cccc1Cl | 13.9% |
| CCSC(=S)c1c(C)[nH]n(-c2ccccc2)c1=O | 12.9% |
| O=C(O)CCC(=O)N1N=C(c2cccs2)CC1c1cccc([N+](=O)[O-])c1 (stereo not shown) | 20% |
| CCOc1nc2cnccc2n(CC(=O)Nc2ccccc2C(=O)OC)c1=O | -1.11% |
| COc1ccc(OCCN2C(=O)NC3(CCc4ccccc4C3)C2=O)cc1 (stereo not shown) | -49.7% |
| COc1cc(C(C)=O)ccc1OCCCN1CCC(Cc2ccccc2)CC1.O=C(O)C(=O)O | -77.9% |
| Cc1cccc(NC(=O)c2ccc(Cl)c(S(=O)(=O)N3CCCCCC3)c2)n1 | -25.1% |
| CC1(C)C(=O)Nc2ccccc2N1C(=O)COC(=O)c1ccc(Cl)c(S(=O)(=O)NCc2ccccc2)c1 | -12.8% |
| CN(C)C(CNC(=O)c1cc(S(=O)(=O)N(C)c2ccc(F)cc2)ccc1Cl)c1ccco1 (stereo not shown) | -28.3% |
| Cc1cc(C)c2c(CN3CCN(C/C=C/c4ccccc4)CC3)cc(=O)oc2c1 | -76.9% |
| CCCOc1ccc(N2C(=O)CC(N(CCc3ccc(OC)cc3)C(=O)c3cccc(F)c3)C2=O)cc1 (stereo not shown) | -8.44% |
| CN1CCN(C(=O)CCc2nc3ccccc3c(=O)[nH]2)CC1 | 21.9% |
| CCOC(=O)c1oc2ccccc2c1COC(=O)CNC(=O)c1cccc(C)c1 | 3.66% |
| C=CCNc1oc(/C=C/c2ccccc2)nc1C#N | -28% |
| COc1ccc(S(N)(=O)=O)cc1C(=O)NCC(C)(C)N1CCOCC1 | 8.36% |
| COc1cc(OC)cc(C(=O)OCC(=O)Nc2ccc(F)cc2F)c1 | 4.34% |
| CCOC(=O)N1CCN(C(=O)CSCC(=O)Nc2nc(-c3ccc(C)cc3)cs2)CC1 | -14.1% |
